# Assay results as given in PubChem BioAssay.
# Activity calls are given as the source filed them. Rule as the data show it, unless noted: active = inhibition above about 80%; inactive = the rest.
# Columns and labels:
# [1] = LFS_MB_P medulloblastoma growth inhibition, cell-based, chromothripsis tumors, cisplatin or BGB combos (AID 1671449); details: LFS_MB_P medulloblastoma cells;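 also: cells exposed for 96 hours; 0% = vehicle DMSO and 100% = killing by high DMSO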
# [2] = HDN33 neuroblastoma growth inhibition, cell-based, chromothripsis tumors, cisplatin or BGB combos (AID 1671450); details: HDN33 neuroblastoma cells, stronger effect = higher value;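 also: cells exposed to compound for four days; 0% = vehicle DMSO and 100% = cell killing by high DMSO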
# [3] = ICB984 medulloblastoma cell growth inhibition, synergistic combos for chromothripsis tumors, cisplatin or BGB combos (AID 1671451; call rule not given here;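 also: cells exposed for 96 hours before readout; 0% = vehicle DMSO and 100% = killing by high DMSO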); details: ICB984 medulloblastoma cells, drug combinations, stronger effect = higher value
# [4] = LFS_MB_1R medulloblastoma cell growth inhibition, synergistic combos for chromothripsis tumors, cisplatin or BGB combos (AID 1671452); details: LFS_MB_1R medulloblastoma cells, stronger effect = higher value;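 also: cells exposed for 96 hours before readout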
# [5] = HTB85 osteosarcoma cell growth inhibition, synergistic combos for chromothripsis tumors, BGB or cisplatin IC20 combos (AID 1671453); details: HTB85 osteosarcoma cells, drug combinations, stronger effect = higher value;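 also: cells exposed for 96 hours before readout; 0% = vehicle DMSO and 100% = high DMSO killing control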
# [6] = CRL2098 osteosarcoma cell growth inhibition, synergistic combos for chromothripsis tumors, BGB or cisplatin IC20 combos (AID 1671454); details: CRL2098 osteosarcoma cells, drug combinations, stronger effect = higher value;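 also: cells exposed for 96 h before readout; 0% = vehicle DMSO and 100% = killing by high DMSO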
# [7] = HD-MB03 medulloblastoma cell growth inhibition, synergistic combos for chromothripsis tumors, BGB or cisplatin IC20 combos (AID 1671455; in the data active = inhibition above about 83%;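 also: 0% = vehicle DMSO and 100% = high DMSO as cytotoxic control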); details: HD-MB03 medulloblastoma cells, stronger effect = higher value
# [8] = UWB1.289 ovarian carcinoma cell growth inhibition, synergistic combos for chromothripsis tumors, BGB or cisplatin combos (AID 1671456); details: UWB1.289 ovarian carcinoma cells, stronger effect = higher value;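 also: cells exposed to compound for four days; 0% = vehicle DMSO and 100% = killing by high DMSO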
# [9] = LFS_MB_2R medulloblastoma cell growth inhibition, synergistic combos for chromothripsis tumors, cisplatin combos (AID 1671457); details: LFS_MB_2R medulloblastoma cells, stronger effect = higher value;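 also: cells exposed to compound for four days before readout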
# [10] = MDA-MB-436 breast carcinoma cell growth inhibition, synergistic combos for chromothripsis tumors, BGB or cisplatin combos (AID 1671458; call rule not given here;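 also: cells exposed for 96 hours; 0% = vehicle DMSO and 100% = killing by high DMSO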); details: MDA-MB-436 breast carcinoma growth inhibition, drug combinations, stronger effect = higher value
# [11] = UWB1.289_BRCA1 ovarian cancer growth, cell-based, BGB or cisplatin combinations (AID 1671459); details: UWB1.289 BRCA1 ovarian carcinoma, drug combinations, stronger effect = higher value
# [12] = human astrocyte viability loss, single and combined drugs, cytotoxicity control for chromothriptic childhood tumor combination screen, cell-based, BGB or cisplatin IC20 combos (AID 1671460); details: Human astrocytes, drug combinations, stronger effect = higher value;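 also: cells exposed to compounds for 96 hours before viability readout; 0% = vehicle and 100% = killing control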
# [13] = growth inhibition of BT084 medulloblastoma cells, cell-based, ICGC_MB145, cisplatin and BGB IC40 combos (AID 1671461); details: drug combinations, stronger effect = higher value;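 also: cells exposed to drugs for 96 hours; 0% = vehicle DMSO and 100% = high DMSO full killing control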
# [14] = growth inhibition of RCMB18 medulloblastoma cells, cell-based, cisplatin and BGB IC40 combos (AID 1671462); details: stronger effect = higher value;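 also: cells exposed to compound for four days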
# [15] = growth inhibition of CRL1545 osteosarcoma cells, cell-based, cisplatin and BGB IC20 combos (AID 1671464); details: stronger effect = higher value;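 also: cells exposed to compound for 96 hours before readout; 0% = vehicle DMSO and 100% = high DMSO killing control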
# [16] = measured here: combination with BGB IC40, at 0.05 µM
# [17] = measured here: with BGB IC20 combination, at 0.5 µM
# [18] = measured here: with cisplatin IC20 combination, at 0.5 µM
# [19] = measured here: combination with cisplatin, at 0.5 µM
# [20] = measured here: combination with cisplatin, at 5 µM
compound,measurement,setting,value
N#Cc1ccc(OC2CCC(NC(=O)CCSc3nc4ccccc4c(=O)[nH]3)CC2)cc1 (stereo not drawn),inhibition,"[1]; at 0.5 µM, stronger effect = higher value",-11.7% (inactive)
same,inhibition,"[1]; measured here: combination with BGB IC20, at 0.005 µM",-15.6%
same,inhibition,"[1]; measured here: combination with BGB IC40, at 0.005 µM",-25.5%
same,inhibition,[1]; [16],-19.3%
same,inhibition,"[1]; measured here: combination with cisplatin, at 0.5 µM, stronger effect = higher value",-29.6%
same,inhibition,"[1]; measured here: combination with cisplatin, at 5 µM, stronger effect = higher value",-57.3%
same,inhibition,"[2]; BGB combo, at 5 µM",8.7%
same,inhibition,[2]; at 0.5 µM,15.1% (inactive)
same,inhibition,"[2]; cisplatin combo, at 5 µM",37.4%
same,inhibition,[2]; [17],12.5%
same,inhibition,[2]; [18],15.6%
same,inhibition,"[2]; single agent, at 5 µM",35.9%
same,inhibition,"[3]; BGB IC20 combo, at 0.005 µM",-4.21%
same,inhibition,"[3]; BGB IC40 combo, at 0.005 µM",-8.75%
same,inhibition,"[3]; BGB IC40 combo, at 0.05 µM",7.9%
same,inhibition,[3]; at 0.5 µM,-30.9% (inactive)
same,inhibition,"[3]; cisplatin combo, at 0.05 µM",4.58%
same,inhibition,"[3]; cisplatin combo, at 0.5 µM",-24.9%
same,inhibition,"[3]; cisplatin combo, at 5 µM",-26.6%
same,inhibition,"[3]; measured here: 5 uM single agent, at 5 µM",2.34%
same,inhibition,[4]; at 0.5 µM,-15.5% (inactive)
same,inhibition,[4]; [16],-12.5%
same,inhibition,[4]; [19],-1.66%
same,inhibition,[4]; [20],-48.1%
same,inhibition,[5]; at 0.5 µM,8.65% (inactive)
same,inhibition,"[5]; measured here: with BGB IC20, at 0.5 µM",1.42%
same,inhibition,"[5]; measured here: with BGB IC20, at 5 µM",-9.23%
same,inhibition,"[5]; measured here: with cisplatin IC20, at 0.5 µM",9.73%
same,inhibition,"[5]; measured here: with cisplatin IC20, at 5 µM",-13.4%
same,inhibition,"[5]; single agent, at 5 µM",12.3%
same,inhibition,[6]; at 0.5 µM,-13.9% (inactive)
same,inhibition,"[6]; measured here: combination with BGB at IC20, at 0.5 µM",25.6%
same,inhibition,"[6]; measured here: combination with cisplatin at IC20, at 0.5 µM",-58.5%
same,inhibition,[7]; at 0.5 µM,5.55% (inactive)
same,inhibition,"[7]; measured here: combo with BGB at IC20, at 0.5 µM",2.46%
same,inhibition,"[7]; measured here: combo with cisplatin at IC20, at 0.5 µM",7.46%
same,inhibition,[8]; at 0.5 µM,13.3% (inactive)
same,inhibition,"[8]; measured here: inhibition with BGB combination, at 0.05 µM",-10.8%
same,inhibition,"[8]; measured here: inhibition with cisplatin combination, at 0.05 µM",9.73%
same,inhibition,[9]; at 0.5 µM,-13.3% (inactive)
same,inhibition,[9]; [19],-14.4%
same,inhibition,[9]; [20],-3.9%
same,inhibition,[10]; at 0.5 µM,3.61% (inactive)
same,inhibition,"[10]; measured here: BGB combination, at 0.5 µM",-7.72%
same,inhibition,"[10]; measured here: BGB combination, at 5 µM",-9.87%
same,inhibition,"[10]; measured here: cisplatin combination, at 0.5 µM",1.31%
same,inhibition,"[10]; measured here: cisplatin combination, at 5 µM",0.512%
same,inhibition,"[11]; BGB combination, concentration series, at 5 µM",24.2%
same,inhibition,[11]; at 0.5 µM,9.54% (inactive)
same,inhibition,"[11]; cisplatin combination, concentration series, at 5 µM",-12.4%
same,inhibition,[12]; at 0.5 µM,37.4% (inactive)
same,inhibition,"[12]; measured here: combo with BGB IC20, at 0.5 µM",26.2%
same,inhibition,"[12]; measured here: combo with cisplatin IC20, at 0.5 µM",40.6%
same,inhibition,[13]; at 0.5 µM,0.647% (inactive)
same,inhibition,"[13]; cisplatin combination, at 0.5 µM",-17.2%
same,inhibition,"[13]; cisplatin combination, at 5 µM",-3.13%
same,inhibition,"[13]; measured here: BGB IC40 combination 0.05 uM, at 0.05 µM",-41.1%
same,inhibition,"[13]; single agent, at 5 µM",-16.5%
same,inhibition,[14]; at 0.5 µM,7.33% (inactive)
same,inhibition,"[14]; cisplatin combo, at 5 µM",-24.6%
same,inhibition,"[14]; measured here: BGB IC40 combination, at 0.05 µM",-11.2%
same,inhibition,[14]; [19],27.6%
same,inhibition,"[14]; single agent, at 5 µM",-12.9%
same,inhibition,[15]; at 0.5 µM,-30% (inactive)
same,inhibition,[15]; [17],-19.6%
same,inhibition,[15]; [18],-37.4%
same,inhibition,"[15]; single agent, at 0.05 µM",34.4%
same,inhibition,"[15]; single agent, at 5 µM",4.49%
